Here are results for 40 compounds from the supplement of paper PMC8975748.

Where a name gives a salt, the structure may show the parent alone.

In this experiment the test system is Saccharomyces cerevisiae BY4741 SeMeCo community. Description: z-score of subpopulation abundance vs DMSO median, subpopulation auxotrophic for HLM; higher = larger share of this subpopulation than in DMSO controls. As to conditions: 10 µM; 24 h; SM minimal medium; subpopulation (auxotrophy): HLM. The method, then: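 Fluorescent four-plasmid SeMeCo (self-establishing metabolically cooperating S. cerevisiae BY4741 community; plasmids pH-mRuby2, pL-mWasabi, pU-eCFP, pM-TagRFP657) was grown 24 h in minimal SM medium with each Selleck FDA-approved drug at 10 µM in 384-well plates. Cells were fixed and imaged by high-content confocal microscopy. For each auxotrophic subpopulation (and the prototroph), a z-score gives the deviation from the DMSO vehicle-control population median.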
With `CC1(C)S[C@@H]2[C@H](NC(=O)[C@H](NC(=O)N3CCNC3=O)c3ccccc3)C(=O)N2[C@H]1C(=O)O` [Azlocillin sodium salt], the “z-score of subpopulation abundance” value is -0.3.

For `N/C(=N\N=C\c1ccc(Cl)cc1)N/N=C/c1ccc(Cl)cc1` [Robenidine Hydrochoride], the “z-score of subpopulation abundance” value is 10.4.

For `C[C@]12CC[C@@H]3c4ccc(O)cc4CC[C@H]3[C@@H]1CC[C@@H]2OC(=O)CCC1CCCC1` [Estradiol Cypionate], the “z-score of subpopulation abundance” value is 0.33. As for `O=C([O-])CC(O)(CC(=O)[O-])C(=O)[O-].O=C([O-])CC(O)(CC(=O)[O-])C(=O)[O-].[Bi+3].[K+].[K+].[K+].[K+].[K+]` [Bismuth Subcitrate Potassium], the figure is 1.76. As for `C[C@]12CCC3=C4CCC(=O)C=C4CC[C@H]3[C@@H]1CC[C@@]2(O)CC#N` [Dienogest], the figure is -0.38. As for `Cc1[nH]cnc1CN1CCc2c(c3ccccc3n2C)C1=O` [Alosetron Hydrochloride], the figure is 0.08; as for `O=C1Cc2cc(CCN3CCN(c4nsc5ccccc45)CC3)c(Cl)cc2N1` [Ziprasidone HCl], 1.1; as for `CC(C)(C)C(=O)OCOC(=O)[C@@H]1N2C(=O)[C@@H](/N=C/N3CCCCCC3)[C@H]2SC1(C)C` [Pivmecillinam hydrochloride], -0.52. In the case of `Cc1c(OCC(F)(F)F)ccnc1C[S@@+]([O-])c1nc2ccccc2[nH]1` [Dexlansoprazole], the “z-score of subpopulation abundance” value is -0.96. The result for `CN1CCc2cc3c(cc2C(=O)Cc2ccc4c(c2C1)OCO4)OCO3` [Protopine] reads 0.14; that for `Nc1nc(O)c2ncn(CCC(CO)CO)c2n1` [Penciclovir], -0.62; that for `O=C(CCCN1CCC(O)(c2ccc(Cl)cc2)CC1)c1ccc(F)cc1` [Haloperidol], -0.12. As for `CN(Cc1ccc(C(C)(C)C)cc1)Cc1cccc2ccccc12` [Butenafine HCl], the “z-score of subpopulation abundance” value was -0.42. The result for `CCN(CC)C(=O)[C@@]1(c2ccccc2)C[C@H]1CN` [Levomilnacipran Hydrochloride] reads -1.07. The result for `NC12CC3CC(CC(C3)C1)C2` [Amantadine HCl] reads -0.47; that for `CCC(C)(C)C(=O)O[C@H]1C[C@@H](C)C=C2C=C[C@H](C)[C@H](CC[C@@H]3C[C@@H](O)CC(=O)O3)[C@H]21` [Simvastatin], 3.79. `COc1ccc(C[C@H](N)C(=O)N[C@H]2[C@@H](O)[C@H](n3cnc4c(N(C)C)ncnc43)O[C@@H]2CO)cc1` [Puromycin 2HCl]: the “z-score of subpopulation abundance” value is -0.12. Regarding `CC[C@H]1OC(=O)[C@H](C)[C@@H](O[C@H]2C[C@@](C)(OC)[C@@H](O)[C@H](C)O2)[C@H](C)[C@@H](O[C@@H]2O[C@H](C)C[C@H](N(C)C)[C@H]2O)[C@](C)(O)C[C@@H](C)CN(C)[C@H](C)[C@@H](O)[C@]1(C)O` [Azithromycin], the “z-score of subpopulation abundance” value was 0.46. For `CC1(C)S[C@@H]2[C@H](NC(=O)Cc3ccccc3)C(=O)N2[C@H]1C(=O)O` [Penicillin G Sodium], the “z-score of subpopulation abundance” value was -0.09.

As to `C[C@@H](O)[C@H]1C(=O)N2C(C(=O)O)=C(SCCNC=N)C[C@H]12` [Imipenem], the “z-score of subpopulation abundance” value was determined as 0.25.

With `CCCCNC(=O)NS(=O)(=O)c1ccc(C)cc1` [Tolbutamide], the “z-score of subpopulation abundance” value is -0.11.

For the compound `c1ccc(-c2ccc(C(c3ccccc3)n3ccnc3)cc2)cc1` (stereo not given) [Bifonazole], the “z-score of subpopulation abundance” value was determined as 2.32. As for `CN(Cc1cnc2nc(N)nc(N)c2n1)c1ccc(C(=O)N[C@@H](CCC(=O)O)C(=O)O)cc1` [Methotrexate], the figure is 8.99; as for `COC(=O)C1=C(C)NC(C)=C(C(=O)OC2CCCN(Cc3ccccc3)C2)C1c1cccc([N+](=O)[O-])c1` (stereo not given) [Benidipine HCl], 0.06; as for `CC(=O)OCC1=C(C(=O)O)N2C(=O)[C@@H](NC(=O)Cc3cccs3)[C@H]2SC1` [Cephalothin], 0.05. As for `CC(N)C12CC3CC(CC(C3)C1)C2` (stereo not given) [Rimantadine], the figure is 0.47; as for `CN1[C@@H]2CC[C@H]1C[C@@H](OC(=O)c1c[nH]c3ccccc13)C2` [Tropisetron HCl], -0.38.

On to `NC[C@@H]1O[C@H](O[C@H]2[C@@H](O)[C@H](O[C@@H]3[C@@H](O)[C@H](N)C[C@H](N)[C@H]3O[C@H]3O[C@H](CO)[C@@H](O)[C@H](O)[C@H]3N)O[C@@H]2CO)[C@H](N)[C@@H](O)[C@@H]1O` [Paromomycin Sulfate], for which the “z-score of subpopulation abundance” value is 0.02. The result for `COc1ccc(C2CNC(=O)C2)cc1OC1CCCC1` (stereo not given) [Rolipram] reads -1.22. As for `CO/N=C(\C(=O)N[C@@H]1C(=O)N2C(C(=O)OCOC(=O)C(C)(C)C)=C(/C=C\c3scnc3C)CS[C@H]12)c1csc(N)n1` [Cefditoren Pivoxil], the figure is 0.31. As for `CO/N=C(\C(=O)N[C@@H]1C(=O)N2C(C(=O)[O-])=C(C[N+]3(C)CCCC3)CS[C@H]12)c1csc(N)n1` [Cefepime Dihydrochloride Monohydrate], the “z-score of subpopulation abundance” value was found to be 0.34. In the case of `C[C@]12CC[C@@H]3c4ccc(OC(=O)c5ccccc5)cc4CC[C@H]3[C@@H]1CC[C@@H]2O` [Estradiol Benzoate], the “z-score of subpopulation abundance” value was -0.6.

As for `C[n+]1ccccc1C=NO` [Pralidoxime Iodide], the “z-score of subpopulation abundance” value was 0.32. In the case of `CCn1cc(C(=O)O)c(=O)c2cc(F)c(N3CCNCC3)nc21` [Enoxacin Sesquihydrate], the “z-score of subpopulation abundance” value is -0.85. The result for `O=c1ccc2ccc(OCCCCN3CCN(c4cccc5sccc45)CC3)cc2[nH]1` [Brexpiprazole] reads -0.13. In the case of `CCOC(=O)C1=C(COCCN)NC(C)=C(C(=O)OC)[C@@H]1c1ccccc1Cl` [Levamlodipine], the “z-score of subpopulation abundance” value stood at 1.82.

Take `O=C1c2c(O)ccc(O)c2C(=O)c2c(NCCNCCO)ccc(NCCNCCO)c21` [Mitoxantrone 2HCl]: the “z-score of subpopulation abundance” value is -2.5.

As to `O=C(O)C[C@H](O)C[C@H](O)/C=C/c1c(C2CC2)nc2ccccc2c1-c1ccc(F)cc1` [Pitavastatin Calcium], the “z-score of subpopulation abundance” value worked out at 2.39. The result for `CCN(CC)CCNC(=O)c1cc(S(C)(=O)=O)ccc1OC` [Tiapride Hydrochloride] reads 3.15; that for `CO/N=C(\C(=O)N[C@@H]1C(=O)N2C(C(=O)O)=C(CSc3nc(C)c(CC(=O)O)s3)CS[C@H]12)c1csc(N)n1` [Cefodizime Sodium], -1.07.
